Molecules are shown by their SMILES. In all, about 69,000 compounds went through this assay and about 8,600 (12%) showed an effect of 50% or more. The sample as a whole holds a higher share of strong results than the screen did.

The test relates to Plasmodium berghei. Kind of test: Screen against P. berghei liver stage (PbLuc), transformed with Luciferase, at 10uM. It counts as functional, HepG2. The note with it: tested at 10 uM.
As to `N#CC1(NC(=O)c2ccc(-c3nc(C4CC4)n[nH]3)cc2)CCC1`, the INHIBITION is recorded as 28.8%.

With `O=C(NCc1cnc2n1CCN(Cc1cccs1)C2)c1ccno1`, the INHIBITION was 12.2%.

As for `Cc1cc(NS(=O)(=O)c2ccccc2F)ccc1-n1cccc1C(=O)O`, the INHIBITION stood at -19.7%.

Turning to `CCn1ccnc1CN1CCN(CCOc2ccccc2OC)CC1`, the INHIBITION is listed as 27.1%.

As for `CCc1nc(C2CCCN2CCn2cncn2)no1` (stereo unspecified), the INHIBITION is 16.7%.

For `CNC(=O)c1cn2cc(-c3cccc(Cl)c3)n(CC3CC3)c(=O)c2n1`, the INHIBITION was 55.4%.

With `Cn1ncc(C(=O)O)c1C(=O)Nc1nc2ccccc2s1`, the INHIBITION was found to be 45.4%.

On to `Cc1nc(-c2ccoc2)n(CC(=O)NCC(C)C)c1C`, for which the INHIBITION worked out at -8.28%.

For the molecule `Cc1ccc2c(n1)N(CC1CC1)CCN(C(=O)c1ccncc1F)C2`, the INHIBITION was -37.4%.

For `Cc1nc(CC(=O)N2CCCC2c2nc(-c3ccccc3)no2)cs1` (stereo unspecified), the INHIBITION is given as 38.2%.

In the case of `Cc1cc(C2CCCN(CCc3ccc4c(c3)CCO4)C2)n[nH]1` (stereo unspecified), the INHIBITION is reported as 90.2%.

For the molecule `CCn1c(CN(C)C)nnc1C1CCN(Cc2cccc(F)c2F)CC1`, the INHIBITION turned out to be 25%.

Consider `Cc1cc(NC(=O)N2CCCC2C(C)(C)O)c2ncccc2c1` (stereo unspecified), for which the INHIBITION is listed as 35.4%.

In the case of `O=C(COCc1nc(-c2ccncc2)no1)N1CCOCC1`, the INHIBITION was found to be 1.06%.

Consider `O=C(c1cccnc1)N1CCC2(CC1)CCN(Cc1ccccn1)C2=O`, for which the INHIBITION was -20.1%.

For `O=C(c1ccco1)N1CCOCC2(C1)CN(c1ccoc1)C(=O)CO2` (stereo unspecified), the INHIBITION is recorded as -8.28%.

Take `CCN(CC)c1ccc2ccc(C(=O)O)cn12`: the INHIBITION is on record as 39.3%.

Consider `O=C(NC1CC1)c1cc2c(nc1O)CC(c1cccs1)CC2=O` (stereo unspecified), for which the INHIBITION came out at 75.2%.

With `O=C(C1CCCCC1)N1CCCC([C@@H]2C[C@H](C(F)F)n3ncnc3N2)C1` (stereo partly specified), the INHIBITION is listed as 25.26%.

On to `O=C1c2cccnc2OC(CN2CCOCC2)CN1CC1CC1` (stereo unspecified), for which the INHIBITION was 24.5%.

For the molecule `CN(Cc1cn2c(n1)CN(CC1CC1)CC2)Cc1ccco1`, the INHIBITION worked out at 8.53%.

As for `CNc1ncc(C(=O)N2CCC(CCc3ccccc3)CC2)cn1`, the INHIBITION was -25.2%.

As to `Cc1ccc(-c2nc(CN(C)C3CCS(=O)(=O)C3)cs2)o1` (stereo unspecified), the INHIBITION amounted to 57.7%.

`Cc1ccc(-c2noc(CN3CCOC(CN(C)C)C3)n2)cc1F` (stereo unspecified): the INHIBITION is on record as 62.3%.

Take `COc1cccc(-c2ncc3c(n2)N(C)CCN(CCN(C)C)C3=O)c1`: the INHIBITION is recorded as 57.5%.

Regarding `Cc1cnn(CC2CCCN2Cc2cn3ccsc3n2)c1` (stereo unspecified), the INHIBITION is 37.9%.

Turning to `CC(C)N1CCO[C@@H]2CN(S(=O)(=O)c3cccs3)CC[C@@H]2C1`, the INHIBITION was 42.4%.

For the molecule `CNc1nc2cn(-c3cccc(OC)c3)c(=O)c-2c[nH]1`, the INHIBITION was -98.45%.

In the case of `Cc1ccc(N2CCO[C@H]3CN(Cc4nccs4)C[C@H]32)nn1`, the INHIBITION is 25.2%.

For the molecule `CC(C)NC(=O)N1CCc2ncnc(-c3ccncc3)c2CC1`, the INHIBITION is listed as -7.24%.

For the molecule `CCCNC(=O)c1cc(-c2cnc(N3CCCC3)nc2)cn1C`, the INHIBITION amounted to 64.9%.

As to `Brc1ccccc1-c1nnc(CNCCn2cccn2)o1`, the INHIBITION was 29.7%.

With `COCCN1CCC2(CC1)CC(N1CCOCC1)c1cc(C)ccc12` (stereo unspecified), the INHIBITION is recorded as 87.4%.

With `Cc1nn(C)c(Cl)c1C1CCCN1C(=O)c1ccnc(N(C)C)c1` (stereo unspecified), the INHIBITION was determined as -65.3%.

On to `CC(C)c1cc(C(=O)NCCc2nc(-c3ccncc3)n[nH]2)[nH]n1`, for which the INHIBITION turned out to be 5.7%.

Consider `Cc1ccc(-c2nc(CNCC3CN(C)CCO3)co2)cc1` (stereo unspecified), for which the INHIBITION is -12.2%.

Take `Cc1ccnc(NCc2cn3c(C)csc3n2)n1`: the INHIBITION is -125%.

As to `CCCNC(=O)c1ccc(NC(=O)c2cccc(OCC)c2)cc1`, the INHIBITION stood at 23.5%.

For `CCCNC(=O)c1cccc(CNCc2csc(CC)n2)c1`, the INHIBITION is given as 12.3%.

As for `Cc1noc(C)c1-c1cncc(C2CCCN2Cc2ncccc2F)n1` (stereo unspecified), the INHIBITION is given as 1.5%.

Consider `NC(=O)c1cc2c(nc1N1C[C@H]3OC(=O)N(C4CCCC4)[C@H]3C1)CCC2`, for which the INHIBITION came to 5.05%.

Turning to `Cc1cc2ccccc2n1CCC(=O)NCc1ncc[nH]1`, the INHIBITION is recorded as 20.5%.

Take `COC(=O)[C@H]1C[C@@H](O)CCN1S(=O)(=O)c1cc(C)c(Cl)cc1C`: the INHIBITION was 60.2%.

On to `CCc1cc(NCCCN(C)C2CCCC2)ncn1`, for which the INHIBITION is -13.1%.

Take `O=C(NC1CC1)[C@@H]1C[C@@H]2CCN(Cc3ccoc3)C[C@@H]2O1`: the INHIBITION is on record as 49.4%.

For `CCc1nc(C)c(C(=O)NCCNc2cnccn2)s1`, the INHIBITION is reported as 4.88%.

Regarding `NC(=O)CN(Cc1ccc(Br)cc1)C(=O)c1ccncc1`, the INHIBITION is listed as -9.51%.

Consider `Cc1cc(S(C)(=O)=O)c(C)c(S(=O)(=O)NCC2CCC2)c1`, for which the INHIBITION is on record as 54.4%.

Regarding `CCc1nccn1-c1nccnc1C1CCCN(C(=O)COC)C1` (stereo unspecified), the INHIBITION was 48.4%.

On to `Cc1cc(C[C@@H]2CCC[C@H]2NCc2ccccc2C)on1`, for which the INHIBITION was 44.1%.

As for `CCS(=O)(=O)N1CCC2(CN(c3cccc(F)c3)C(=O)CN2C)C1` (stereo unspecified), the INHIBITION came to 19.4%.

In the case of `COC1CCN(c2ccc(F)cc2CN(C)CC(N)=O)CC1`, the INHIBITION was found to be -3.83%.

With `CN(CCc1ccccn1)C(=O)Cn1cc(-c2ccccc2)nn1`, the INHIBITION was determined as 6.23%.

For the molecule `Cc1cc(SCC(N)=O)nc(-c2cccc(F)c2)n1`, the INHIBITION turned out to be 3.58%.

Take `O=C(Cn1cc(-c2ccccc2)cn1)NC(C1CC1)C1CC1`: the INHIBITION was found to be 34.7%.

In the case of `CC(=O)N1C[C@@H](c2ccsc2)[C@@H]2CN(Cc3ccccc3)CC[C@@H]21`, the INHIBITION is reported as 16.9%.

In the case of `CCN(CC)CCNC(=O)CCc1c(C)nn(-c2cccc(Cl)c2)c1C`, the INHIBITION worked out at 48%.

Turning to `Cc1cccnc1C(Cc1ccsc1)NCc1cnc(N(C)C)nc1` (stereo unspecified), the INHIBITION is given as -2.495%.

In the case of `O=C(CCNCc1cccc(O)c1)N1CCc2sccc2C1`, the INHIBITION was determined as 81.2%.

As for `CCCN1CCc2[nH]cnc2C12CCN(C(=O)CCn1cccn1)CC2`, the INHIBITION came to 54.8%.

With `CCN(Cc1ccncc1)CC1(O)CCN(C(=O)c2ccccc2C)C1` (stereo unspecified), the INHIBITION is 23.2%.

With `CN1CCN(C2COC3(CCN(Cc4ccc(F)cc4)CC3)C2)CC1` (stereo unspecified), the INHIBITION was found to be 54.4%.

As for `Cc1ccc(C(=O)Nc2ccccc2N2CCCC2)n1C`, the INHIBITION came out at 21.2%.

Take `Cn1cc(CN2CC(C(=O)Nc3ccccc3)C3(CCOCC3)C2)cn1` (stereo unspecified): the INHIBITION came to 48.2%.

For `Cn1cc(S(=O)(=O)NC(=O)C2(c3ccccc3)CCC2)cn1`, the INHIBITION was 2.97%.

Turning to `COc1cc(N(C)Cc2cccc(-n3cccn3)c2)nc(N)n1`, the INHIBITION is 80%.

For the molecule `CC(C)n1cnnc1C1CCCN(C(=O)COCc2ccccc2)C1` (stereo unspecified), the INHIBITION came to 2.3%.

Regarding `NC(=O)C1(c2cnccn2)CCCN1Cc1cccc(Cl)c1` (stereo unspecified), the INHIBITION was 15.9%.

Turning to `COCCN1CCO[C@@H]2CN(Cc3cc(OC)cc(OC)c3)C[C@@H]2C1`, the INHIBITION came to 39.3%.

For the molecule `Cn1nnnc1SCC1(O)CCCCC1`, the INHIBITION is 1.74%.

With `CC(C)Nc1nc2c(c(NC3CC3)n1)CCN(C(=O)C1CCOC1)CC2` (stereo unspecified), the INHIBITION is recorded as 34.3%.
